Measurements: PubChem BioAssay AID1376 (SRMLSC, 2008)
About 530 (0.24%) of roughly 220,000 compounds were called active. No stated cut-off is given here; in the data, active means inhibition above about 13%; inconclusive means no clear call, values can overlap the other calls; inactive means below that. For the sample, actives were picked, then their nearest neighbours and some compounds at random. Entries with a potency or affinity are not part of this list.

target: Bifunctional protein GlmU (Mycobacterium tuberculosis (strain ATCC 25618 / H37Rv)) (UniProt P9WMN3); test: inhibition of mycobacterial GlmU enzyme – biochemical, glucosamine-1-phosphate acetyltransferase (AID 1376);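 further: 0% = complete reaction with vehicle and 100% = reaction without substrate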; conditions: M. tuberculosis GlmU acetyltransferase enzyme assay; active compounds read high;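 tested at 30 µM in the primary screen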
Sequence (P9WMN3 whole entry, looked up): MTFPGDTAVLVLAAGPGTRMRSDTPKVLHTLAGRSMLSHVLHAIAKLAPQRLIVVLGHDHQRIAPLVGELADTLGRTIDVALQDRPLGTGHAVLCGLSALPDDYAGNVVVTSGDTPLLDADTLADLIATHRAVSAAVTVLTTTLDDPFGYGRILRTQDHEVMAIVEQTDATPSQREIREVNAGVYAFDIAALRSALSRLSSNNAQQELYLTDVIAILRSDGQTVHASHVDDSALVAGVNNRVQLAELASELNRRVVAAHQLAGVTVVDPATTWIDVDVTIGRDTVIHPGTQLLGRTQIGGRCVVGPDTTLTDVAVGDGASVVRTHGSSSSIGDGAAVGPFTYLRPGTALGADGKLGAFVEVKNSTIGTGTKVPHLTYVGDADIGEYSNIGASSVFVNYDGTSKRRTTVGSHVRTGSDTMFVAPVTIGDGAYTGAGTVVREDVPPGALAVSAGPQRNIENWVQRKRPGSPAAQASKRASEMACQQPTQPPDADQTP

Row | SMILES | inhibition
1 | O=[N+]([O-])c1ccc2[nH]nc(-c3ccccc3)c2c1 | 4.82% (inactive)
2 | O=c1cc(-c2ccccc2Cl)oc2cccc(O)c12 | 3.22% (inactive)
3 | CCCc1ccc(C(=O)NNC(=O)c2ccc(Br)cc2)cc1 | 1.63% (inactive)
4 | CCC(=O)OCCNc1cc(Sc2nccn2C)c2nonc2c1[N+](=O)[O-] | 12.7% (inactive)
5 | CCOc1ccc(N2C(=O)c3cccnc3C2Nc2ccc(C)c(C)c2)cc1 (stereo not given) | -5.6% (inactive)
6 | CCOC(=O)CN1C(=O)S/C(=C/c2ccc(O)c([N+](=O)[O-])c2)C1=O | 6.11% (inactive)
7 | O=C(N/N=C/c1ccc([N+](=O)[O-])o1)c1cc2c(ccc3ccccc32)o1 | -4.6% (inactive)
8 | CC(C)(CN1CCN(c2ccccc2)CC1)NS(=O)(=O)c1ccccc1 | -4.3% (inactive)
9 | O=C(NC12CC3CC(CC(C3)C1)C2)c1ccccc1 | -3.83% (inactive)
10 | Cc1sc2nc(CN3CCC(C)CC3)nc(Cl)c2c1C | -6.88% (inactive)
11 | COc1ccc(CN(CC2CCC(C(=O)O)CC2)C(=S)Nc2ccc(C)c(Cl)c2)cc1 (stereo not given) | 5.02% (inactive)
12 | O=C(CCCN1C(=O)/C(=C/c2ccco2)SC1=S)Nc1cccc(C(=O)O)c1 | 8.84% (inactive)
13 | O=C(CSc1nc2ccccc2s1)CSc1nc2ccccc2s1 | -0.56% (inactive)
14 | CCOC(=O)C1CCN(c2nc(C)cc(C)c2C#N)CC1 | -1.41% (inactive)
15 | Oc1ccc(N=Nc2nccs2)c(O)c1 | 53.5% (active)
16 | CSc1nc2ncc(C#N)cn2n1 | -5.13% (inactive)
17 | COC(=O)c1cc(-c2ccccc2)n[nH]1 | 1.61% (inactive)
18 | O=c1/c(=C\c2cc([N+](=O)[O-])cc([N+](=O)[O-])c2O)sc2nc3ccccc3n12 | 33.8% (active)
19 | O=C(c1ccc([N+](=O)[O-])cc1[N+](=O)[O-])N1CCCC1 | 2.34% (inactive)
20 | CCCCCNC(=O)c1cc(S(=O)(=O)N2CCCC2)ccc1F | 0.96% (inactive)
21 | O=C(CCN1CCCC1)c1cccs1 | -0.97% (inactive)
22 | Cc1ccccc1C(=O)N1CCN(c2ccc([N+](=O)[O-])c(NCc3cccnc3)c2)CC1 | 14.5% (active)
23 | CC(C)CCN1CCN(CC#Cc2ccccc2)CC1CCO (stereo not given) | -6.43% (inactive)
24 | Cc1cnc(C)c(N2CCC(C(=O)NCc3cccs3)CC2)n1 | 2.06% (inactive)
25 | O=c1[nH][nH]c2c(N=Cc3ccccc3O)ccc(F)c12 | 28.6% (active)
26 | O=C1CC(=O)c2c1cccc2[N+](=O)[O-] | 17% (active)
27 | Cc1ccc(S(=O)(=O)NC2OC(=O)C(Cl)=C2Cl)cc1 (stereo not given) | 13.1% (active)
28 | O=C(CSCc1ccccc1F)NCc1ccc(F)cc1 | -1.92% (inactive)
29 | O=C1c2cccc(O)c2C(=O)c2c(O)cccc21 | 6.42% (inactive)
30 | COC(=O)c1c(NC(=O)C2COc3ccccc3O2)sc2c1CCN(C(C)=O)C2 (stereo not given) | 2.68% (inactive)
